The values that follow come from PubChem BioAssay (Tox21).

Records with an inconclusive call do not appear. Unmarked numbers belong to inactive results. Activity calls are given as the source filed them. Calls come from the whole dose curve; as a rule, active = well fitted cell-killing curve with a large enough effect in the repeat runs; inconclusive = weak or mixed curves, or effect the other way; inactive = flat fitted curve, though single readings scatter.
% is set by controls: 0 for no effect and ±100 for the full control effect.

This experiment can be described thus: qHTS assay to identify small molecule agonists of the TGF-beta/Smad signaling pathway - cell viability counter screen (AID 1346829). Note: top concentration of the series differs between compounds; nearly all actives have a fitted effect of over 45% in size. The note with it: SBE-bla HEK293T viability, CellTiter-Glo luminescence, 5 h; series mostly up to 76.8 µM; activity change, negative = cytotoxicity: at the top concentration. The source says:
National Center for Advancing Translational Sciences [NCATS]
NIH Chemical Genomics Center [NCGC]
U.S. Environmental Protection Agency [EPA]
National Institutes of Environmental Health Sciences [NIEHS]
National Toxicology Program [NTP]
U.S. Food and Drug Administration [FDA]
Transforming growth factor beta (TGF-beta) superfamily consists of a large number of structurally related dimeric proteins that act as hormones or local mediators in regulating a wide range of biological functions. This superfamily includes TGF-betas themselves, the bone morphogenetic proteins (BMPs) and the activins. These ligands induce oligomerization of serine/threonine receptor kinases and phosphorylate the cytoplasmic signaling molecules of Smad protein family. CellSensor SBE-bla HEK 293T cell line (Life Technologies, Carlsbad, CA), responsive to TGF-beta was used to screen Tox21 10K compound library for identification of agonists/antagonists of the Smad signaling pathway. This cell line contains a beta-lactamase reporter gene under control of the Smad binding element (SBE) stably integrated into HEK 293T cells. Also cytotoxicity of the compounds was tested in parallel by measuring the cell viability using CellTiter-Glo assay system in the same wells.
Tox21 Assay Protocol Summary:
SBE-bla HEK 293T cells were dispensed at 4,000/well in 6 uL of assay medium into black wall/clear-bottom 1536-well plates using a Multidrop Combi (ThermoFisher Scientific, Waltham, MA) dispenser. After the assay plates were incubated at 37 C and 5% CO2 for an overnight, 23 nL of compounds dissolved in DMSO, positive controls or DMSO only was transferred to the assay plate by a Pintool station (Kalypsys, San Diego, CA). The assay plates were incubated at 37 C and 5% CO2 for 5 hr. One uL of LiveBLAzer B/G FRET substrate (Life Technologies) was added using a Flying Reagent Dispenser (FRD, Aurora Discovery, San Diego, CA) and the plates were incubated at room temperature for 2 hr. Fluorescence intensity (405 nm excitation, 460 nm and 530 nm emissions) was measured using an Envision plate reader (PerkinElmer, Shelton, CT). For cytotoxicity read, 4 uL of CellTiter-Glo reagent (Promega Corporation, Madison, WI) was added to each well of the assay plates using FRD. After 30min incubation at room temperature, the luminescence intensity was measured using ViewLux plate reader (PerkinElmer).
With `O=C1NCN(c2ccccc2)C12CCN(CCCOc1ccc(F)cc1)CC2`, the “activity change, negative = cytotoxicity” value was 8.47% [at 35.3 µM].
The same measure, in the same setting: to `CC(O)(CS(=O)(=O)c1ccc(F)cc1)C(=O)Nc1ccc(C#N)c(C(F)(F)F)c1` (stereo not given) belongs 0.32% [at 35.3 µM].
The same measure, in the same setting: to `NC(=O)C(Cl)(Cl)Cl` belongs 0.991%; to `Cc1ccccc1C(=O)Nc1cccc(OC(C)C)c1`, -7.13%.
For `CCCCCCC#N`, the “activity change, negative = cytotoxicity” value is -8.39%.
Turning to `CC(=O)c1cc2c(cc1C)C(C)(C)C(C)CC2(C)C` (stereo not given), the “activity change, negative = cytotoxicity” value was -22.2%.
On the same count and under the same terms, with `CCOP(=S)(OCC)Oc1cc(Cl)c(Br)cc1Cl` the figure was -18.5%; with `O=C=Nc1ccc(Cl)cc1`, 1.34%.
Still for that read-out and setting: to `CCCCOC(=O)c1ccccc1C(=O)OCc1ccccc1` belongs -10.9%; to `CC(C)(C)C(O)C(Oc1ccc(Cl)cc1)n1cncn1` (stereo not given), -8.81%.
Consider `[CH3][Sn]([CH3])([Cl])[Cl]`, for which the Potency result was “inactive”.
For the compound `O=C(O)CC(Cl)C(=O)O` (stereo not given), the “activity change, negative = cytotoxicity” value was -1.3%.
On to `CCOP(=O)(OCC)Oc1ccc([N+](=O)[O-])cc1`, for which the Potency entry is “inactive”.
As to `CCOP(=S)(Oc1ccc([N+](=O)[O-])cc1)c1ccccc1` (stereo not given), the “activity change, negative = cytotoxicity” value is -6.09%.
On the same count and under the same terms, to `CCOC(=O)[C@]1(c2ccccc2)Oc2ccccc2[C@@H]1N` belongs -14.5%; to `Cc1ccc(-c2c(Cl)nc(C#N)n2S(=O)(=O)N(C)C)cc1`, -13.4%.
Turning to `CCOP(=S)(OCC)SCSCC`, the “activity change, negative = cytotoxicity” value was 1.24%.
With `COc1nn(CSP(=S)(OC)OC)c(=O)s1`, the “activity change, negative = cytotoxicity” value was -14.8%.
Still for that read-out and setting: to `CC/C(=N\OC/C=C/Cl)C1=C(O)CC(C2CCOCC2)CC1=O` (stereo not given) belongs -0.646%; to `OCCCBr`, -16.1%; to `N#CCC#N`, 4.08%.
On the same count and under the same terms, with `CCOC(=O)CBr` the figure was 3.15%; with `Brc1ccccc1`, 6.27%.
Same read-out and setting: with `CCC(C)(NC(=O)c1cc(Cl)c(C)c(Cl)c1)C(=O)CCl` (stereo not given) the figure was -21.3%; with `O=C(OC1CCCCC1)c1ccccc1C(=O)OC1CCCCC1`, -25.3%.
On to `NC(=O)CI`, for which the “activity change, negative = cytotoxicity” value was -3.43%.
The same measure, in the same setting: to `O=C(CBr)Nc1ccc(Cl)cc1C(=O)c1ccccc1F` belongs 0.829% [at 35.3 µM]; to `O=C(CBr)c1ccccc1`, 8.88%; to `CC(C)(CCl)C(=O)Cl`, 14%.
The same measure, in the same setting: to `COC(=O)c1cncn1C(C)c1ccccc1` (stereo not given) belongs -0.7% [at 35.3 µM]; to `CC(=O)NC1CCSC1=O` (stereo not given), 10.1% [at 35.3 µM]; to `O=C(N[C@H](c1ccccc1)[C@@H]1CN2CCC1CC2)c1c(Cl)ccc(C(F)(F)F)c1Cl`, -17.6%.
Same read-out and setting: to `CCCC(=O)Cl` belongs -2.09%; to `NNC(=O)c1cccnc1`, -8.52%.
Regarding `CCN(C)N=O`, the “activity change, negative = cytotoxicity” value is -1.79%.
Same read-out and setting: to `O=C1C(=O)c2cccc3cccc1c23` belongs 5.28%.
The same measure, in the same setting: with `CC[C@H]1C[C@H]2[C@@H]3CCC4=CC(=O)CC[C@@H]4[C@H]3CC[C@]2(C)[C@H]1O` the figure was 3.62% [at 35.3 µM].
As for `c1ccoc1`, the “activity change, negative = cytotoxicity” value is -1.47%.
Same read-out and setting: with `CC1(C)CCC(Cc2ccc(Cl)cc2)C1(O)Cn1cncn1` (stereo not given) the figure was -2.13%.
Same read-out and setting: to `CCBr` belongs 7.98%.
